Assay outcomes from PubChem BioAssay.
Shown are actives, neighbours in structure and some others; about 2.8% of the full set was active somewhere.
TRPM1 prom inh = inhibitors of MITF-dependent TRPM1 promoter reporter, primary screen, cell-based, SK-MEL-5, single point, luciferase. SK-MEL-5 TRPM1 promoter luciferase, 24 h. inhibition, % at 12.5 µM. actives 0.83% (n = 330,000). AID 488899, 2010;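 active = mean inhibition across replicates of 60% or more, whatever share of single replicates reaches that level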
KKLEB tox = cytotoxicity in KKLEB CF airway cells, primary screen, cytotoxicity control for CF NF-kB inhibitor project, cell-based, uHTS, fluorescence assay plates; KKLEB CF airway cells viability, ATPlite luminescence, overnight; hits give low values; cells stimulated with P. aeruginosa culture filtrate; actives 0.36% (n = 360,000); activity change (cytotoxicity), % at 5 µM; AID 602141, 2011;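 active = corrected activity change at or below -50% at 5 µM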
Peg3 prom inh = Peg3 promoter-driven luciferase inhibitors, primary screen, cell-based, HeLa, luciferase luminescence; HeLa PEG-Prom luciferase reporter, overnight; actives 1.7% (n = 360,000); inhibition, % at 20 µM; AID 588405, 2011;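 active = inhibition of at least 50% at 20 µM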
CF NFkB block = inhibitors of PAF-induced NF-kB signaling, primary screen, cell-based, GFP fluorescence, uHTS. actives 0.86% (n = 360,000). inhibition, % at 5 µM. KKLEB NF-kB-GFP reporter, GFP fluorescence overnight;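 active = at least 50% inhibition at 5 µM, scaled per plate between neutral and stimulator controls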;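 also: PAF is a Pseudomonas aeruginosa culture filtrate used as stimulus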
HIF-2a inh = HIF-2a reporter inhibitors, primary screen, luminescence, 786-0 RCC cells; inhibition, % at 18.8 µM; actives 0.72% (n = 360,000); 786-0 RCC cells HIF-2a reporter, luciferase luminescence, overnight;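 active = inhibition of the luminescence signal of 40% or more relative to plate controls, in a single-dose primary screen at 18.75 µM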
Shn3 inh set2 = reduction of Shn3 3'UTR firefly luciferase signal, primary screen, Schnurri-3 inhibitor project, cell-based, Clone20 osteoblasts, set 2; AID 588674, 2011; inhibition, % at 12.5 µM; Clone20 osteoblast Shn3 3'UTR firefly luciferase, 24 h; actives 0.52% (n = 360,000);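 active = mean inhibition of at least 75% with every replicate also reaching 75%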
Mdm2-MdmX confirm = retested Mdm2-MdmX interaction blockers, confirmation, cell-based, luminescence, single concentration, set 2; shares compounds with HIF-2a inh; SaOS-2 split-luciferase Mdm2/MdmX complementation; inhibition, % at 8 µM; actives 99% (n = 740); AID 504601, 2011;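 active = mean inhibition of the luminescence signal across two replicates at or above 26 percent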
HIF-2a conf = HIF-2a reporter inhibitor retest, confirmation, luminescence, 786-0 RCC cells. shares compounds with HIF-2a inh. HIF-2a luciferase reporter luminescence, overnight. inhibition, % at 18.8 µM. actives 56% (n = 1,800). AID 651580, 2012;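 active = mean inhibition across four replicates of at least 40 percent at the single tested concentration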
HIF-1a counter = HIF-1a luciferase reporter signal reduction – MiaPaCa-2 cells, single concentration, counter-screen for HIF-2a inhibitor project, confirmation | shares compounds with HIF-2a inh | MiaPaCa-2 HIF-1a luciferase reporter, desferoxamine, overnight | inhibition, % at 18.8 µM | actives 72% (n = 1,800);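 active = mean inhibition of the reporter signal across four replicates at the single tested dose of 50% or more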
Each line names hits and unclear results; the compound was inactive in the other large screens (follow-up assays come after a bar, where shown).

CCCCCN1C(=O)c2cc(OC)ccc2[C@@]2(C(=O)OCC)Cc3cc(OC)ccc3[C@@H]12	HIF-2a inh 81 (no result: TRPM1 prom inh, KKLEB tox, Peg3 prom inh, CF NFkB block, Shn3 inh set2) | HIF-2a conf 92 | HIF-1a counter 106
CC1CCC[C@H](O)CCCCCc2cc(O)cc(O)c2C(=O)O1 (stereo partly drawn)	none
Cc1nc2ncnn2c(C)c1CCC(=O)N1CCC2(CC1)OCCO2	none
N[C@H](CO)Cc1ccccc1	none
CC1CCC/C=C/C2CC(O)CC2C(O)/C=C/C(=O)O1 (stereo not drawn)	TRPM1 prom inh 85.0, KKLEB tox -60.4, Peg3 prom inh 59.7, CF NFkB block 79.4, HIF-2a inh 45.9 | Mdm2-MdmX confirm 103.0 | HIF-2a conf inactive | HIF-1a counter 77.7
C=C1C(=O)OC2CC(C)C3C=CC(=O)C3(C)C(O)C12 (stereo not drawn)	TRPM1 prom inh 100, KKLEB tox -62, Peg3 prom inh 106, CF NFkB block 96, HIF-2a inh 86, Shn3 inh set2 97 | HIF-2a conf 94 | HIF-1a counter 100
CCOC(=O)[C@]12Cc3c(cc(OC)c(OC)c3OC)[C@H]1N(C1CCCCC1)C(=O)c1ccccc12	HIF-2a inh 76 (no result: TRPM1 prom inh, KKLEB tox, Peg3 prom inh, CF NFkB block, Shn3 inh set2) | HIF-2a conf 90 | HIF-1a counter 105
CCOC(=O)[C@]12Cc3cc(C)ccc3[C@H]1N(CCC(=O)OC)C(=O)c1ccccc12	none (no result: TRPM1 prom inh, KKLEB tox, Peg3 prom inh, CF NFkB block, Shn3 inh set2)
C=C1C(=O)O[C@@H]2C[C@@H](C)[C@@H]3C4OC4C(=O)[C@@]3(C)[C@@H](O)[C@H]12 (stereo partly drawn)	TRPM1 prom inh 101, Peg3 prom inh 96, CF NFkB block 92, HIF-2a inh 88 | HIF-2a conf 95 | HIF-1a counter 104
CCCC[C@@H](C)C[C@@H](C)C(=O)N(C)[C@@H](CC(C)C)C(=O)N[C@H](C(=O)N(C)[C@H](C(=O)N1C[C@@H](O)C[C@H]1C(=O)N1C(=O)C=C[C@@H]1C)C(C)C)C(C)OC(C)=O (stereo partly drawn)	TRPM1 prom inh 99.5, KKLEB tox -88.3, Peg3 prom inh 92.1, CF NFkB block 84.2, HIF-2a inh 53.2 | Mdm2-MdmX confirm 99.9
O=c1[nH]c(=O)n(CCc2ccccc2)c(O)c1C=NC1CC1	none
Cc1cccc(C#N)c1	none
CC1CCOC(=O)C=CC=CC(=O)OC2CC3OC4C5OC5(C)C(O)CC4(COC(=O)C1O)C2(C)C31CO1 (stereo not drawn)	TRPM1 prom inh 80, Peg3 prom inh 99, CF NFkB block 90, HIF-2a inh 67, Shn3 inh set2 97 | HIF-2a conf 56 | HIF-1a counter 103
C=C1C(=O)[C@@]23C[C@H]4[C@@H]5[C@@]6(C)CCC[C@@]57[C@@H]2[C@@H](O)[C@@H]1C[C@H]3[C@H]7N4C6	Peg3 prom inh 93, CF NFkB block 74, HIF-2a inh 69 (no result: TRPM1 prom inh) | Mdm2-MdmX confirm 101
Cc1csc(=N)n1Cc1ccccc1	none
Cc1nc2cc(-c3ccccc3)nn2c(C)c1CCC(=O)N1CCC2(CC1)OCCO2	HIF-2a inh 70 | HIF-2a conf 81 | HIF-1a counter inactive
CC(C)(C)n1c(O)c(C=Nc2ccc3c(c2)CCC3)c(=O)[nH]c1=O	none
CO[C@H]1C=C2CCN(C)[C@H]2C2c3cc4c(cc3C(=O)O[C@@H]21)OCO4 (stereo partly drawn)	none
CCOC(=O)[C@]12Cc3ccc(C)cc3[C@H]1N(C1CCCCC1)C(=O)c1cc(OC)ccc12	HIF-2a inh 95 (no result: TRPM1 prom inh, KKLEB tox, Peg3 prom inh, CF NFkB block, Shn3 inh set2) | HIF-2a conf 99 | HIF-1a counter 106
CCOC(=O)[C@]12Cc3ccc(C)cc3[C@H]1N(C1CCCCC1)C(=O)c1ccccc12	HIF-2a inh 81 (no result: TRPM1 prom inh, KKLEB tox, Peg3 prom inh, CF NFkB block, Shn3 inh set2) | HIF-2a conf 96 | HIF-1a counter 98
CC1=CC2OC3CC4OC(=O)C=CC=CC(C(C)O)OCC(O)C5(C)OC5C(=O)OCC2(CC1O)C4(C)C31CO1 (stereo not drawn)	TRPM1 prom inh 90, Peg3 prom inh 102, CF NFkB block 96, HIF-2a inh 78, Shn3 inh set2 98 | HIF-2a conf 66 | HIF-1a counter 106
C=C1C(=O)O[C@H]2C[C@@H](C)[C@@H]3C=CC(=O)[C@@]3(C)C[C@H]12	none (no result: TRPM1 prom inh, KKLEB tox, Peg3 prom inh, CF NFkB block, HIF-2a inh, Shn3 inh set2) | Mdm2-MdmX confirm 103
CN(C)C(=O)O/N=C(\N)COc1ccc(C(C)(C)C)cc1	Peg3 prom inh 107, HIF-2a inh 60 | Mdm2-MdmX confirm 103 | HIF-2a conf inactive | HIF-1a counter inactive
C[C@H]1CCC/C=C/C2C[C@H](O)CC2[C@H](O)/C=C/C(=O)O1 (stereo partly drawn)	TRPM1 prom inh 79.9, Peg3 prom inh 54.9, CF NFkB block 81.4, HIF-2a inh 68.1, Shn3 inh set2 93.7 | Mdm2-MdmX confirm 103.0
CC1=CC2OC3CC4OC(=O)C=CC=CC(=O)OCCC(C)C(O)C(=O)OCC2(CC1)C4(C)C31CO1 (stereo not drawn)	TRPM1 prom inh 104, Peg3 prom inh 97, CF NFkB block 90, HIF-2a inh 75, Shn3 inh set2 98 | HIF-2a conf 71 | HIF-1a counter 103
CC1CCC(C(C)C)C(OC(=O)Cn2c(COc3ccccc3)[n+](C)c3ccccc32)C1 (stereo not drawn)	TRPM1 prom inh 97, KKLEB tox -72, Peg3 prom inh 95, CF NFkB block 74 | Mdm2-MdmX confirm 102
COc1cc(CC(=O)N2C[C@H]3C[C@@H](C2)c2cccc(=O)n2C3)cc(OC)c1OC	none
CCOC(=O)[C@]12Cc3cc(OC)ccc3[C@H]1N(C)C(=O)c1cc(OC)ccc12	none (no result: TRPM1 prom inh, KKLEB tox, Peg3 prom inh, CF NFkB block, Shn3 inh set2)
C=C1C(=O)OC2C1CCC(C)C1(O)C=CC(=O)C21C (stereo not drawn)	TRPM1 prom inh 75, Peg3 prom inh 106, HIF-2a inh 47 | HIF-2a conf inactive | HIF-1a counter 99
CCOC(=O)[C@]12Cc3ccccc3[C@H]1N(C(C)C)C(=O)c1ccccc12	none (no result: TRPM1 prom inh, KKLEB tox, Peg3 prom inh, CF NFkB block, Shn3 inh set2)
CCOP(=O)(OCC)C1(O)C(=O)Nc2ccc(Br)cc21 (stereo not drawn)	none
